This note sets out measurements from PubChem BioAssay (NCI).

The structures appear in SMILES notation. This is part of a sample that, as a whole, favours compounds with a hit. Of some 83,000 tested, about 20% had one in any assay.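 For each line, cells grew in 96-well plates with the test compound present at a single concentration for 48 hours.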 A number with no mark means an inactive call. The source made the active and inactive calls. How the source made its calls: active means growth percent below 10; inactive means the rest.

Holding throughout (assay): NCI-60 one-dose screen, 48 h (100 = growth as untreated, 0 = no growth, -100 = all killed)
What all share (conditions): 10 µM unless noted

Assay [1] deals with HCT-15 colon.
In assay [2] the test system is HT29 colon.
For assay [3], the system named is SNB-75 CNS.
Assay [4] has as its system SNB-19 CNS.
The test system of assay [5] is U251 CNS.
Assay [6] relates to PC-3 prostate.
The subject of assay [7] is SK-MEL-5 melanoma.
The subject of assay [8] is UACC-62 melanoma.
For assay [9], the system named is LOX IMVI melanoma.
Assay [10] relates to SK-MEL-28 melanoma.
In assay [11] the test system is SK-MEL-2 melanoma.
Assay [12] deals with EKVX NSCLC.
Assay [13] concerns SN12C renal.
Assay [14] concerns UO-31 renal.
The test system of assay [15] is TK-10 renal.
Assay [16] concerns ACHN renal.
Assay [17] concerns CAKI-1 renal.
For assay [18], the system named is A498 renal.
Assay [19] relates to CCRF-CEM leukemia.
Assay [20] relates to MOLT-4 leukemia.

`O=C1c2ccccc2-c2c1c1ccncc1c(=O)n2CCCn1ccnc1`: the growth in assay [1] was 40.8%; in [2] it was 21%; in assay [3], 50.3%; in [4], 41.5%; in assay [5], 20.4%; in assay [6] it was 38%. Also, the growth in assay [7] is 28.5%; in assay [8], 39.7%; in assay [9], 6.42% (active); in assay [10], 88.3%; in assay [11], 103%; in assay [12] it was 96.8%. Besides, the growth in assay [13] was 49.1%; in assay [14], 19.1%; in assay [15], 82.6%; in assay [16], 0.133% (active); in [17], 49.9%; in assay [18], 80.9%. Besides, the growth is 18.5% in [19] and -12.7% (active) in assay [20].

On to `CCN1C(=O)N(CC)C2C1NN=c1s/c(=C\c3ccccc3)c(=O)n12` (stereo not given), for which the growth in [1] was 11%; in [2], 3.09% (active); in assay [3], 20.8%; in [4], 27.1%; in assay [5], 8.08% (active); in [6], 23.9%. Besides, the growth was -9.58% (active) in assay [7]; 24.3% in assay [8]; 15.9% in assay [9]; 60.6% in assay [10]; 42.5% in assay [11]; 47.1% in [12]. Also, the growth is 26.5% in assay [13]; 37.9% in assay [14]; 65.6% in assay [15]; 30.2% in [16]; 27.1% in assay [17]; 9.75% (active) in assay [18]. The growth in assay [19] is 6.04% (active); in assay [20] it was 10.9%.

As to `CCCC[N+]1(C)CCN=C1Cc1ccccc1` (stereo not given), the growth is 103% in [1]; 89.3% in assay [2]; 99.6% in assay [3]; 104% in [4]; 95.8% in assay [5]; 87.2% in [6]. The growth in [7] was 97.8%; in assay [8], 96.7%; in assay [9] it was 99.8%; in assay [10], 110%; in assay [11], 103%; in [12], 96.6%. In addition, the growth in assay [13] was 94.4%; in assay [14], 95.5%; in [15] it was 91.5%; in assay [16] it was 112%; in assay [17] it was 95.8%; in assay [18], 97.2%. Also, the growth was 83.5% in assay [19] and 94.6% in [20].

In the case of `O=c1ccc2c(ccc3ncccc32)o1`, the growth in assay [1] was 108%; in assay [2], 99.9%; in assay [3], 105%; in assay [4], 118%; in [5], 109%; in [6], 94.3%. Further, the growth in assay [7] is 95%; in assay [8] it was 112%; in assay [9] it was 102%; in [10], 113%; in assay [11], 112%; in assay [12] it was 118%. Further, the growth in assay [13] was 106%; in assay [14], 77.1%; in assay [15], 105%; in assay [16], 95.6%; in [17], 90%; in assay [18] it was 81.8%. Moreover, the growth in assay [19] was 104%; in [20], 92.7%.

For `N/C(=N\c1nc2ccccc2s1)NC(=O)Nc1ccccc1`, the growth in assay [1] is 23.4%; in assay [2], 14.3%; in assay [3] it was 31.4%; in assay [4] it was 32.1%; in assay [5], 21%; in assay [6], 57.1%. Further, the growth is 32.5% in assay [7]; 21% in assay [8]; 34.7% in assay [9]; 72.3% in [10]; 30.2% in assay [11]; 54% in assay [12]. Also, the growth in assay [13] is 29%; in assay [14] it was 46.3%; in [15], 75.3%; in assay [16], 55.7%; in [17] it was 44.3%; in assay [18] it was 42.7%. The growth was 12.5% in assay [19] and 27.8% in assay [20].

`Cn1ccnc1C(=O)/C=C/c1ccc(CC(=O)Nc2cc(F)c(F)c(F)c2)cc1`: the growth in assay [1] was 9.67% (active); in [2] it was 10.7%; in assay [3], -3.33% (active); in assay [4], 20.3%; in assay [5] it was 8.83% (active); in assay [6] it was 26.1%. The growth in assay [7] was 62.5%; in [8], 43.9%; in assay [9], -3.99% (active); in [10], 93.5%; in [11], 99.6%; in assay [12], 32.3%. Besides, the growth in [13] was 13.2%; in assay [14] it was 31.7%; in assay [15], 47.8%; in assay [16] it was 45.9%; in assay [17] it was 31.4%; in assay [18], 65%. For the same compound, the growth was 8.15% (active) in assay [19] and 6.4% (active) in assay [20].

Consider `O=C(Nc1ccc(Oc2cccc(F)c2)c(Cl)c1)c1cnccn1`, for which the growth was 31.2% in [1]; 9.13% (active) in assay [2]; 0.855% (active) in assay [3]; 40.4% in assay [4]; 25.7% in [5]; 16.7% in [6]. Moreover, the growth was 9.61% (active) in assay [7]; 33.5% in [8]; 43.9% in assay [9]; 60.6% in assay [10]; 37.7% in assay [11]; 51.3% in [12]. For the same compound, the growth in [13] was 45.6%; in assay [14] it was 43.4%; in assay [15] it was 59.5%; in assay [16], 37.7%; in assay [17], 25.2%; in assay [18], 69.4%. For the same compound, the growth in assay [19] is 18.4%; in assay [20], 41.2%.

As to `Cc1ccc2c(c1)CC(O)CC1C(=O)N(CCO)CC(=O)N21` (stereo not given), the growth is 106% in assay [1]; 96.1% in assay [2]; 83% in assay [3]; 102% in assay [4]; 95.4% in [5]; 96.8% in assay [6]. Besides, the growth is 104% in assay [7]; 97.3% in assay [8]; 96.2% in [9]; 102% in assay [10]; 86.2% in [11]; 104% in [12]. For the same compound, the growth in [13] was 100%; in [14], 95.8%; in assay [15], 88.6%; in assay [16], 104%; in [17], 92.6%; in assay [18] it was 99.4%. Also, the growth in [19] is 104%; in assay [20], 92.2%.
